Active and inactive are the calls of the source. No rule for the calls is given here.
Experiment: C difficile toxins, biochemical counterscreen, UDPG substrate absence, confirmatory dose response (AID 720650)
Settings: series mostly up to 19.5 µM; activity change, negative = inhibition: at the top concentration
In the case of CCCS(=O)(=O)NC(=O)C1(C)CCN(C(=O)c2ccco2)C1 (stereo not drawn), the “activity change, negative = inhibition” value is reported as -3.37% (inactive). In the case of Oc1ccc(-c2nc3cnccn3c2Nc2ccc3c(c2)OCCO3)cc1, the “activity change, negative = inhibition” value is reported as -2.26% (inactive). With Clc1ccc(/C=C/c2ncc[nH]2)c(Cl)c1 the “activity change, negative = inhibition” value was -10.7% (inactive). In the case of CNc1nc(C23CC4CC(CC(C4)C2)C3)cs1, the “activity change, negative = inhibition” value is reported as 2.94% (inactive). With CCn1c(=S)[nH]c2c(=O)n(C)c(=O)n(C)c21 the AC50 was 13.2 µM (active). In the case of CCCc1cc(-c2n[nH]c(C(=O)OCC)c2-c2cscn2)c(O)cc1O, the “activity change, negative = inhibition” value is reported as -11.6% (inactive). With COc1cc(C=C2CN(C)C(=O)C2=O)ccc1O the “activity change, negative = inhibition” value was -5.77% (inactive). With COc1ccc(C(=O)OCC(=O)Nc2ccc3[nH]c(=O)[nH]c3c2)c(OC)c1OC the “activity change, negative = inhibition” value was -9.79% (inactive). In the case of CC(C)Sc1nnc(NC(=O)c2ccco2)s1, the “activity change, negative = inhibition” value is reported as -5.43% (inactive). In the case of COc1cc(/C=N/NC2=NCCCCC2)ccc1O, the “activity change, negative = inhibition” value is reported as -10.1% (inactive). With COc1ccccc1/C=C/c1onc(C)c1S(=O)(=O)N1CCC(C(=O)NC(C)C)CC1 the “activity change, negative = inhibition” value was -4.21% (inactive). For COc1ccc(C)cc1NC(=O)C(OC(=O)C1=NNC(=O)CC1)c1ccccc1 (stereo not drawn), the “activity change, negative = inhibition” value was 1.41% (inactive). With C/C(=N\Nc1ccc([N+](=O)[O-])cc1)c1cccc(N)c1 the AC50 was 1.42 µM (active). For COc1ccc(C2=NS(=O)(=O)N(C)C(C(=O)N(C)Cc3ccccc3)=C2)cc1, the “activity change, negative = inhibition” value was -4.01% (inactive). For CC12CCC(=O)N1C(C(=O)OCc1c(Cl)cccc1Cl)CS2 (stereo not drawn), the “activity change, negative = inhibition” value was -9.04% (inactive). With S=C(c1cn(Cc2ccccc2)c2ccccc12)N1CCOCC1 the “activity change, negative = inhibition” value was -10.2% (inactive). For COC(=O)c1ccc(C23CC4(C2)[C@H](CN(Cc2ccc(C(F)(F)F)cc2)[C@@H]4c2ccccc2)C3c2ccc(Cl)nc2)cc1 (stereo partly drawn), the “activity change, negative = inhibition” value was -0.958% (inactive). In the case of C=CCN=c1scc(C)n1/N=C/c1ccc(O)c(O)c1, the AC50 is reported as > 39 µM (inactive).

— PubChem BioAssay AID720650 (Broad Institute, 2013)
